Most compounds without a hit are left out; they make up all but 19% or so of the library.
HT1080 IDH1KD tx = HT-1080 IDH1 knockdown cell toxicity (counter line); HT-1080 IDH1 knockdown viability, ATP luminescence, 48 h; Potency, µM (highest dose often 46.1 µM), for inactives: at the top dose activity, negative = toxicity, most hits filed as cytotoxic; actives 2% (n = 360,000); AID 686971;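 also: 0% = DMSO wells and -100% = cell-free medium wells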
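Viability of IDH1-knockdown HT-1080 fibrosarcoma cells was assessed by CellTiter-Glo after 48 h at 37 °C with titrated compound; concentration-effect curves were classified by fit quality and response size.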
KB-V1 MDR tox = kills drug-selected multidrug resistant KB-V1 cells | AID 1347076 | KB-V1 MDR cells viability, CellTiter-Glo, 72 h | actives 3.4% (n = 400,000) | Potency, µM (titrated, usually from 46.1 µM), most hits filed as cytotoxic; also: nearly all actives have a fitted effect of over 60% in size
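Cytotoxicity via CellTiter-Glo luminescence after 72 h compound exposure at 37 degrees C. Cells: drug-selected KB-V1 line, DMEM phenol-red free plus 10% FBS. Compounds tested at multiple concentrations; normalized data fitted to concentration-effect curves.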
TDP1 cell CPT = growth inhibition of DT40 Tdp1-/-;hTDP1 cells with camptothecin (screen for TDP1 inhibitors); chicken DT40 Tdp1-/-;hTDP1 cells + 20 nM CPT, ATP luminescence, 48 h; Potency, µM (titrated, usually from 46.2 µM), inactives show top-dose activity change, negative = growth inhibition, actives largely listed as inhibitors; actives 12% (n = 420,000); AID 686979; also: nearly all actives have a fitted effect of over 55% in size
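Chicken DT40 Tdp1-/- cells stably complemented with human TDP1 were seeded at 400 cells/well in medium containing 20 nM camptothecin, exposed to pin-transferred compounds, and grown at 37 °C for at least 48 hr. Viability was read as ATP luminescence.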
KB-3-1 tox = KB-3-1 parental cell cytotoxicity; KB-3-1 viability, CellTiter-Glo ATP luminescence, 72 h; actives 1.4% (n = 400,000); AID 1347075; Potency, µM (doses to about 46.1 µM), usual class: cytotoxic; also: nearly all actives have a fitted effect of over 60% in size
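KB-3-1 parental drug-naive adenocarcinoma cells in DMEM/10% FBS, incubated 72 h at 37 C with pin-transferred compounds across a concentration series. Viability by CellTiter-Glo luminescence; concentration-response curves fitted after normalization.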
HT1080NT lethal = kills 2HG-producing HT-1080-NT fibrosarcoma cells; HT-1080-NT fibrosarcoma viability, CellTiter-Glo ATP luminescence, 48 h; Potency, µM (series often up to 46.1 µM), without a hit: top-dose activity, negative = less viability, hits mostly cytotoxic; actives 1.6% (n = 360,000); AID 686970;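 also: NT is the 2HG producing partner of a matched IDH1 knockdown line; 0% = DMSO-treated cells and -100% = media-only wells without cells; nearly all actives have a fitted effect of over 55% in size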
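750 cells/well, RPMI + 5% FBS; 2 h settle, compound pin-transfer, 48 h at 37 degrees C. CellTiter-Glo 10 min RT, luminescence. Normalized to DMSO and media-only wells.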
TDP1 cell noCPT = qHTS for Inhibitors of human tyrosyl-DNA phosphodiesterase 1 (TDP1): qHTS in cells in absence of CPT; DT40 Tdp1-/- hTDP1 cells, no CPT, ATP luminescence, 48 h; Potency, µM (doses to about 46.2 µM), for inactives: at the top dose activity change, negative = growth inhibition, actives largely listed as inhibitors; actives 15% (n = 420,000); AID 686978, 2013; also: nearly all actives have a fitted effect of over 55% in size
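Growth of hTDP1-complemented DT40 Tdp1-knockout cells is measured by ATP luminescence after at least 48 hr compound exposure at 37 °C, with DMSO substituting for the 20 nM CPT used in the parallel screen.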
Numbers without * were called inactive; i = inactive; ? = inconclusive; . = no result given. Calls follow the shape of the dose curve; as a rule, active = well fitted curve in the direction sought with a large enough effect; inconclusive = small, poorly fitted or top-dose-only effect, or another doubt; inactive = no such curve, though single readings can be large; an effect the other way counts as inactive or inconclusive. Unless noted, % is scaled to controls: 0 for no effect and ±100 for the full control effect; potency is read from the fitted curve at half-maximal effect.

SMILES	HT1080 IDH1KD tx	KB-V1 MDR tox	TDP1 cell CPT	KB-3-1 tox	HT1080NT lethal	TDP1 cell noCPT
O=C(Cn1cc(C(=O)C2CCCCC2)c2ccccc21)Nc1ccccc1Cl	.	?	?	i	.	?
CC(C)C[C@H]1COc2cc(N3CCC[C@@H]3CO)ccc2S(=O)(=O)N1	0%	?	-18%	i	1%	-15%
Cc1ccc(S(=O)(=O)N(C)CCCN(C)c2nc(-c3cccs3)nc3ccccc23)cc1	-3%	.	16µM*	.	0%	11µM*
Cc1cc(NC(=O)CSc2nnc(Cc3ccccc3)o2)no1	24%	i	6%	i	15%	1%
N#CC(CCc1ccc([N+](=O)[O-])cc1)(CCc1ccc([N+](=O)[O-])cc1)C(N)=O	-19%	i	23µM*	i	0%	13µM*
CCCCCC(=O)N1C[C@H](O)[C@@H](n2cc(C3CC3)nn2)C[C@@H]1c1ccc(Cl)cc1	-8%	i	6%	i	-1%	-14%
O=C(NCC1CCCO1)c1ccccc1NS(=O)(=O)c1ccc(Br)s1 (stereo unspecified)	1%	i	14%	i	3%	-29%
Cc1ccc(Nc2c(-c3ccc(C)o3)nc3cccc(C)n23)cc1	-22%	i	11µM*	i	-16%	11µM*
CSCCC(NC(=O)COc1ccccc1)C(=O)NCC1COc2ccccc2O1 (stereo unspecified)	-1%	?	?	?	-2%	-28%
CCN(CC)CCn1c(-c2ccccc2)csc1=Nc1ccccc1	.	?	?	i	.	16µM*
OC(CN1c2ccccc2Sc2ccccc21)Cn1nnc2ccccc21 (stereo unspecified)	?	16µM*	?	?	-16%	21µM*
O=C(/C=C/c1ccc(S(=O)(=O)N2CCOCC2)cc1)Nc1ccc(F)c(F)c1F	-7%	21µM*	?	?	-13%	?
Cc1cc2nc3n(c2cc1C)CC1CC(C(=O)NCc2cccc(C(F)(F)F)c2)N(C)C31 (stereo unspecified)	8%	i	-12%	i	8%	-5%
COC(=O)c1[nH]c2c(c1C)C(=O)CC(c1cc(OC)ccc1OC)C2 (stereo unspecified)	21µM*	5.2µM*	3.3µM*	3.7µM*	?	2.9µM*
O=C(CCN1CCOCC1)Nc1c(-c2ccccc2)c2cc(Br)ccc2[nH]c1=O	-5%	i	-15%	i	-19%	-18%
COc1ccccc1-c1cc(C(=O)N/N=C\c2cn(C)nc2C)c2ccccc2n1	7%	i	?	i	0%	13µM*
O=C(Nc1ccc(C2=NCCN2)cc1)c1ccc(C(=O)Nc2ccc(C3=NCCN3)cc2)c([N+](=O)[O-])c1	-8%	i	6.5µM*	i	-1%	6.5µM*
CC(C)=CCn1c2ccc(NC(=O)Nc3ccc(N(C)C)cc3)cc2c(=O)n1C	?	i	?	i	-24%	18µM*
CC1CCN(C(=O)Cn2c(SCC(=O)Nc3ccc(F)cc3)nc3ccccc32)CC1	.	?	?	i	.	?
Cc1ccccc1Nc1cc(C(=O)NCC2CCCO2)c2ccccc2n1 (stereo unspecified)	-1%	i	18µM*	i	2%	?
COc1cc(C(=O)Nc2ccc(S(=O)(=O)N3CCc4ccccc43)cc2)cc(OC)c1OC	-18%	5.8µM*	?	?	-6%	16µM*
CCCn1c(=O)c2sccc2n2c(CCCC(=O)N3CCN(c4ccccc4)CC3)nnc12	.	.	?	.	.	16µM*
CC(=O)c1ccc(S(=O)(=O)N2CCn3cccc3C2c2ccc(F)c(F)c2)cc1 (stereo unspecified)	.	i	?	i	.	21µM*
CC(C)(C)C1CCCCC1NC(=O)c1ccncc1 (stereo unspecified)	-2%	i	-4%	i	-4%	?
CN(C1=C(NC(=O)c2ccccc2)C(=O)c2ccccc2C1=O)C1CCS(=O)(=O)C1 (stereo unspecified)	-24%	?	2.6µM*	?	?	2.6µM*
SMILES	HT1080 IDH1KD tx	KB-V1 MDR tox	TDP1 cell CPT	KB-3-1 tox	HT1080NT lethal	TDP1 cell noCPT
CCOC(=O)c1cc(-c2ccc(OC)c(S(=O)(=O)N3CCN(c4ccccc4)CC3)c2)on1	.	i	16µM*	i	.	21µM*
CC(=O)c1sc2c(c1N)c(=O)[nH]c(=O)n2-c1ccccc1	9%	?	-2%	i	12%	?
COCCn1c(=N)c(S(=O)(=O)c2ccc(F)cc2)cc2c(=O)n3cccc(C)c3nc21	8%	i	?	i	4%	8.2µM*
COc1cccc(-c2cc(CNC(=O)[C@H]3O[C@@H](n4cnc5c(N)ncnc54)[C@H](O)[C@@H]3O)no2)c1	0%	i	8%	i	1%	4%
CC1Cc2ccccc2N1S(=O)(=O)c1cccc(C(=O)N2Cc3ccccc3CC2C(N)=O)c1 (stereo unspecified)	-2%	i	16µM*	i	-5%	8.2µM*
CCOC(=O)CSc1nnc(CNC(=O)c2cccs2)n1CCc1ccccc1	0%	i	-16%	i	21%	?
Cc1ccc(-c2nc3n(n2)Cc2ccccc2-3)cc1	?	?	?	i	?	?
OCC1OC(Oc2c[nH]c3ccccc23)C(O)C(O)C1O (stereo unspecified)	6%	i	-9%	i	21%	-19%
c1cc(-c2cc3cc(N4CCOCC4)ccc3o2)cs1	9%	i	1%	i	22%	-4%
O=C(CN1N=C(c2ccccc2)CCC1=O)NCCN1CCc2ccccc2C1	0%	9.2µM*	16%	i	-2%	-23%

From PubChem
